Data published in the supplement of paper PMC4466140.

Target: ScBbc1
Experiment: SPOT peptide array binding signal intensity (averaged, normalized) (arbitrary units (background-subtracted, floor 0; scale differs between SH3 domains)); higher = stronger binding of the SH3 domain to the peptide
How it was run: (§1)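 Binding signal is given in arbitrary units that differ between domains and is the normalized, background-subtracted spot intensity averaged across replicates. Each GST-SH3 fusion from one of four yeast species was made in E. coli BL21(DE3), purified on glutathione Sepharose and incubated at 10 μg/ml overnight at 4°C on cellulose-bound synthetic 15-mer peptides in which cysteines were replaced by serines. Detection used anti-GST antibody, an HRP anti-mouse secondary and luminol, followed by imaging and Genespotter quantification.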

Row | Binder | SPOT peptide array binding signal intensity
1 | LLIRWLILMPLVGSR | 1.5

Target: ScBem1-D1
Experiment: as above
How it was run: as §1

Row | Binder | SPOT peptide array binding signal intensity
2 | LLIRWLILMPLVGSR | 60

Target: ScBzz1-D1
Experiment: as above
How it was run: as §1

Row | Binder | SPOT peptide array binding signal intensity
3 | LLIRWLILMPLVGSR | 37

Target: ScBzz1-D2
Experiment: as above
How it was run: as §1

Row | Binder | SPOT peptide array binding signal intensity
4 | LLIRWLILMPLVGSR | 240

Target: ScCyk3
Experiment: as above
How it was run: as §1

Row | Binder | SPOT peptide array binding signal intensity
5 | LLIRWLILMPLVGSR | 122

Target: ScFus1
Experiment: as above
How it was run: as §1

Row | Binder | SPOT peptide array binding signal intensity
6 | LLIRWLILMPLVGSR | 3690

Target: ScHof1
Experiment: as above
How it was run: as §1

Row | Binder | SPOT peptide array binding signal intensity
7 | LLIRWLILMPLVGSR | 0.25

Target: ScHse1
Experiment: as above
How it was run: as §1

Row | Binder | SPOT peptide array binding signal intensity
8 | LLIRWLILMPLVGSR | 2940

Target: ScLsb1
Experiment: as above
How it was run: as §1

Row | Binder | SPOT peptide array binding signal intensity
9 | LLIRWLILMPLVGSR | 11

Target: ScLsb2
Experiment: as above
How it was run: as §1

Row | Binder | SPOT peptide array binding signal intensity
10 | LLIRWLILMPLVGSR | 33

Target: ScLsb3
Experiment: as above
How it was run: as §1

Row | Binder | SPOT peptide array binding signal intensity
11 | LLIRWLILMPLVGSR | 850

Target: ScLsb4
Experiment: as above
How it was run: as §1

Row | Binder | SPOT peptide array binding signal intensity
12 | LLIRWLILMPLVGSR | 150

Target: ScMyo3
Experiment: as above
How it was run: as §1

Row | Binder | SPOT peptide array binding signal intensity
13 | LLIRWLILMPLVGSR | 5

Target: ScMyo5
Experiment: as above
How it was run: as §1

Row | Binder | SPOT peptide array binding signal intensity
14 | LLIRWLILMPLVGSR | 7

Target: ScNbp2
Experiment: as above
How it was run: as §1

Row | Binder | SPOT peptide array binding signal intensity
15 | LLIRWLILMPLVGSR | 566

Target: ScPex13
Experiment: as above
How it was run: as §1

Row | Binder | SPOT peptide array binding signal intensity
16 | LLIRWLILMPLVGSR | 65.2

Target: ScRvs167
Experiment: as above
How it was run: as §1

Row | Binder | SPOT peptide array binding signal intensity
17 | LLIRWLILMPLVGSR | 19.3

Target: ScSho1
Experiment: as above
How it was run: as §1

Row | Binder | SPOT peptide array binding signal intensity
18 | LLIRWLILMPLVGSR | 2890

Target: ScSla1-D1-D2
Experiment: as above
How it was run: as §1

Row | Binder | SPOT peptide array binding signal intensity
19 | LLIRWLILMPLVGSR | 23

Target: ScSla1-D3
Experiment: as above
How it was run: as §1

Row | Binder | SPOT peptide array binding signal intensity
20 | LLIRWLILMPLVGSR | 132

Target: SpAbp1-D1
Experiment: as above
How it was run: as §1

Row | Binder | SPOT peptide array binding signal intensity
21 | LLIRWLILMPLVGSR | 248

Target: SpBbc1
Experiment: as above
How it was run: as §1

Row | Binder | SPOT peptide array binding signal intensity
22 | LLIRWLILMPLVGSR | 22.8

Target: SpBzz1-D1
Experiment: as above
How it was run: as §1

Row | Binder | SPOT peptide array binding signal intensity
23 | LLIRWLILMPLVGSR | 300

Target: SpBzz1-D2
Experiment: as above
How it was run: as §1

Row | Binder | SPOT peptide array binding signal intensity
24 | LLIRWLILMPLVGSR | 13.5

Target: SpCyk3
Experiment: as above
How it was run: as §1

Row | Binder | SPOT peptide array binding signal intensity
25 | LLIRWLILMPLVGSR | 25

Target: SpHof1
Experiment: as above
How it was run: as §1

Row | Binder | SPOT peptide array binding signal intensity
26 | LLIRWLILMPLVGSR | 306

Target: SpHof1-2
Experiment: as above
How it was run: as §1

Row | Binder | SPOT peptide array binding signal intensity
27 | LLIRWLILMPLVGSR | 75.2

Target: SpHof1-3
Experiment: as above
How it was run: as §1

Row | Binder | SPOT peptide array binding signal intensity
28 | LLIRWLILMPLVGSR | 2420

Target: SpHse1
Experiment: as above
How it was run: as §1

Row | Binder | SPOT peptide array binding signal intensity
29 | LLIRWLILMPLVGSR | 2700

Target: SpLsb1
Experiment: as above
How it was run: as §1

Row | Binder | SPOT peptide array binding signal intensity
30 | LLIRWLILMPLVGSR | 2

Target: SpLsb4
Experiment: as above
How it was run: as §1

Row | Binder | SPOT peptide array binding signal intensity
31 | LLIRWLILMPLVGSR | 341

Target: SpMyo1
Experiment: as above
How it was run: as §1

Row | Binder | SPOT peptide array binding signal intensity
32 | LLIRWLILMPLVGSR | 18

Target: SpNbp2
Experiment: as above
How it was run: as §1

Row | Binder | SPOT peptide array binding signal intensity
33 | LLIRWLILMPLVGSR | 1450

Target: SpPex13
Experiment: as above
How it was run: as §1

Row | Binder | SPOT peptide array binding signal intensity
34 | LLIRWLILMPLVGSR | 232

Target: SpRvs167
Experiment: as above
How it was run: as §1

Row | Binder | SPOT peptide array binding signal intensity
35 | LLIRWLILMPLVGSR | 37.7

Target: SpSla1-D1-D2
Experiment: as above
How it was run: as §1

Row | Binder | SPOT peptide array binding signal intensity
36 | LLIRWLILMPLVGSR | ≤ 0

Target: SpSla1-D3
Experiment: as above
How it was run: as §1

Row | Binder | SPOT peptide array binding signal intensity
37 | LLIRWLILMPLVGSR | 120
